# Assay results: article PMC7862700, “An all-to-all approach to the identification of sequence-specific readers for epigenetic DNA modifications on cytosine”
# How the values were obtained:
# Assay in all cases: DAPPL (digital affinity profiling via proximity ligation, sequencing); 10 mM Tris-HCl pH 7.5, 50 mM NaCl, 1 mM DTT, 4% glycerol, room temperature, 30 min; GST-TFs on glutathione beads, 16-mer random dsDNA library, 0.1% formaldehyde crosslink after washing; high values mean tight binding
# FLI1 = biological target: T1, FLI1 (Homo sapiens, UniProt Q01543 1-452); conditions: protein: recombinant; tags: N-terminal GST; dsDNA, one strand shown
# T1 sequence: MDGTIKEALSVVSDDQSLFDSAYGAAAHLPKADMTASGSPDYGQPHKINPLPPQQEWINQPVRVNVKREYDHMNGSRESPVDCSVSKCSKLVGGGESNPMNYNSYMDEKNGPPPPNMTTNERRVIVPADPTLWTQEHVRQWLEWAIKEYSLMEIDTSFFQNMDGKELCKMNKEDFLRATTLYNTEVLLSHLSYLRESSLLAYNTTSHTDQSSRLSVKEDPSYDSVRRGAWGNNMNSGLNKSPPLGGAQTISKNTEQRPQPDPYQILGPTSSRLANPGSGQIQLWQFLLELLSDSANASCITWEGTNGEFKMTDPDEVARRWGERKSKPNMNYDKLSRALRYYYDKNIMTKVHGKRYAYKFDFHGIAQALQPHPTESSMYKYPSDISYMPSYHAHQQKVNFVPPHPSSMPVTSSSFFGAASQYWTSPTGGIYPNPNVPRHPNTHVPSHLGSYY
# Method in brief: (§1)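 GST fusions of human transcription factors were expressed in yeast and captured with glutathione beads. Once given DNA barcodes and pooled alongside a tag-only sample, they were incubated for 30 min at room temperature with 200 nmole of a random double-stranded 16-mer DNA library in Tris/NaCl/DTT/glycerol buffer, then washed, crosslinked (0.1% formaldehyde), proximity-ligated, PCR-amplified and sequenced on an Illumina NextSeq500. The binding signal of each hexamer is its read frequency for a factor divided by its frequency for the tag-only sample.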
# ELK1 = biological target: T2, ELK1 (Homo sapiens, UniProt P19419 1-428); conditions: protein: recombinant; tags: N-terminal GST; dsDNA, one strand shown
# T2 sequence: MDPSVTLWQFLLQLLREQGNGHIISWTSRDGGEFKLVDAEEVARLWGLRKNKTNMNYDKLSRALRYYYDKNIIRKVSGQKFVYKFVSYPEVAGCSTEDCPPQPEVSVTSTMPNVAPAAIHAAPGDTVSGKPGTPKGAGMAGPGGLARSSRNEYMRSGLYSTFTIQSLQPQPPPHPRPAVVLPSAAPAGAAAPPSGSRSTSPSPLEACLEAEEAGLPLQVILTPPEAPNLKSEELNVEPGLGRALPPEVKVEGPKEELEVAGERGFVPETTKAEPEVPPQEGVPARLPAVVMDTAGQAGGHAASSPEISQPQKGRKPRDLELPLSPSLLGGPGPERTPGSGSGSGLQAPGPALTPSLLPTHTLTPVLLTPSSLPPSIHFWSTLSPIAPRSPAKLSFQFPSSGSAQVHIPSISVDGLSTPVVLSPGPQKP
# Method in brief: as §1
# GABPA = biological target: T3, GABPA (Homo sapiens, UniProt Q06546 1-454); conditions: protein: recombinant; tags: N-terminal GST; dsDNA, one strand shown
# T3 sequence: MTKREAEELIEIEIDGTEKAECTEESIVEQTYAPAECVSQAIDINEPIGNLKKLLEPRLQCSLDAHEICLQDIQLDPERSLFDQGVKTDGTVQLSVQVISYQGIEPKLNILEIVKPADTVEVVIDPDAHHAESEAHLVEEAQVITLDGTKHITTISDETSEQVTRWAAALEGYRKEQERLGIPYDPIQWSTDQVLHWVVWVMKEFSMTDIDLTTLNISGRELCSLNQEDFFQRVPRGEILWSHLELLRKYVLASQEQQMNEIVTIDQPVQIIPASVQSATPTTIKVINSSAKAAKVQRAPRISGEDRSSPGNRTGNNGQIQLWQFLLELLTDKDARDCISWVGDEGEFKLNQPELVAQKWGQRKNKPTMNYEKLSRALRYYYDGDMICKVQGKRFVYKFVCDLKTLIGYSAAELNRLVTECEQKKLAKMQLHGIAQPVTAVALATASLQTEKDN
# Method in brief: as §1
# ERG = biological target: T4, ERG (Homo sapiens, UniProt P11308 1-479); conditions: protein: recombinant; tags: N-terminal GST; dsDNA, one strand shown
# T4 sequence: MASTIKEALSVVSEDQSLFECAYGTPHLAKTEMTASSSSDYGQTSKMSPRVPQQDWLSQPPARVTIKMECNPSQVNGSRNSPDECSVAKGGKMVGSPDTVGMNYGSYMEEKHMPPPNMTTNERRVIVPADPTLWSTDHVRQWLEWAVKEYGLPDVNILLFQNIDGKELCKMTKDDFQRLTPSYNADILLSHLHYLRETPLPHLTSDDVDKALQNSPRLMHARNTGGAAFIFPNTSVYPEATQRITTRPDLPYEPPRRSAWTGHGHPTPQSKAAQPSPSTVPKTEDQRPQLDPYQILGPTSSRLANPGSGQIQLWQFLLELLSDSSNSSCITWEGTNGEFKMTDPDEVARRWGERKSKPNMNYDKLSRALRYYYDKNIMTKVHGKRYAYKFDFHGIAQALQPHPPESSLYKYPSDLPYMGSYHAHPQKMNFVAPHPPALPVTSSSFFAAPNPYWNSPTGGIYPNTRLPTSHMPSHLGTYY
# Method in brief: as §1
# ELF1 = ELF1 (Homo sapiens, UniProt P32519 1-619); conditions: protein: recombinant; tags: N-terminal GST; dsDNA, one strand shown
# Sequence of ELF1 (P32519 whole entry): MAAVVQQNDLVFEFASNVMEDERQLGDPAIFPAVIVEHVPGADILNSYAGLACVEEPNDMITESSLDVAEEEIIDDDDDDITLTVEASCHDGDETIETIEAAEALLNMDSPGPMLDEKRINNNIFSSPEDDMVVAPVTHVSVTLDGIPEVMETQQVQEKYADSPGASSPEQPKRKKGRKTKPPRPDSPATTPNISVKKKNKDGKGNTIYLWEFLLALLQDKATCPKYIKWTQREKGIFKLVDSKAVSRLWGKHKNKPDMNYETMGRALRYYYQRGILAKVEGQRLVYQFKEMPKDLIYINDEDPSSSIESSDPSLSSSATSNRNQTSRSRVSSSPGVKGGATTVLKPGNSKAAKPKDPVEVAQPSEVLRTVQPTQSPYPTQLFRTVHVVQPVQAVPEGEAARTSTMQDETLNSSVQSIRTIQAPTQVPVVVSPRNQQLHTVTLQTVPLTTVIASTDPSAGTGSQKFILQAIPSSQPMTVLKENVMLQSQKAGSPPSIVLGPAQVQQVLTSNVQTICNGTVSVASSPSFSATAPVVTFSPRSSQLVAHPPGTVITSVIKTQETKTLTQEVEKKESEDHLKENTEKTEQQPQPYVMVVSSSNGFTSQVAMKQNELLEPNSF
# Method in brief: as §1
# EHF = biological target: T5, EHF (Homo sapiens, UniProt Q9NZC4 1-300); conditions: protein: recombinant; tags: N-terminal GST; dsDNA, one strand shown
# T5 sequence: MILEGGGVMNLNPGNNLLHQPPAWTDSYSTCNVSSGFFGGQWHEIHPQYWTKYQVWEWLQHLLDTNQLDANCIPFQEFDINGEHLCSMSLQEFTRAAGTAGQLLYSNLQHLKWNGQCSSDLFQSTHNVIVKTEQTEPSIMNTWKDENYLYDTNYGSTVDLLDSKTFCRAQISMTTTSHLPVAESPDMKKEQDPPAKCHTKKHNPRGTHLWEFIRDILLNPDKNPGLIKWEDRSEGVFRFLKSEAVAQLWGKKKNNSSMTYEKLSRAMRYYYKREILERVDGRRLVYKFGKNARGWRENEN
# Method in brief: as §1
# SPI1 = SPI1 (Homo sapiens, UniProt P17947 1-270); conditions: protein: recombinant; tags: N-terminal GST; dsDNA, one strand shown
# Method in brief: as §1
# SPIB = SPIB (Homo sapiens, UniProt Q01892 1-262); conditions: protein: recombinant; tags: N-terminal GST; dsDNA, one strand shown
# Sequence of SPIB (Q01892 whole entry): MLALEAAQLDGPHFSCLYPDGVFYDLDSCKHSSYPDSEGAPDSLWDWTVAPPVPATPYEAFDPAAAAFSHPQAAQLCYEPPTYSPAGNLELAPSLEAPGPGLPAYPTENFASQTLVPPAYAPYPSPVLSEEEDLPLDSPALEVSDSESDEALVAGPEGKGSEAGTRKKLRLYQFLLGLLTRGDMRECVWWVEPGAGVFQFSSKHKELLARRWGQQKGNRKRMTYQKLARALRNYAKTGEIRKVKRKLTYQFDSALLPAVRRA
# Method in brief: as §1
# ELK3 = biological target: T6, ELK3 (Homo sapiens, UniProt P41970 1-407); conditions: protein: recombinant; tags: N-terminal GST; dsDNA, one strand shown
# T6 sequence: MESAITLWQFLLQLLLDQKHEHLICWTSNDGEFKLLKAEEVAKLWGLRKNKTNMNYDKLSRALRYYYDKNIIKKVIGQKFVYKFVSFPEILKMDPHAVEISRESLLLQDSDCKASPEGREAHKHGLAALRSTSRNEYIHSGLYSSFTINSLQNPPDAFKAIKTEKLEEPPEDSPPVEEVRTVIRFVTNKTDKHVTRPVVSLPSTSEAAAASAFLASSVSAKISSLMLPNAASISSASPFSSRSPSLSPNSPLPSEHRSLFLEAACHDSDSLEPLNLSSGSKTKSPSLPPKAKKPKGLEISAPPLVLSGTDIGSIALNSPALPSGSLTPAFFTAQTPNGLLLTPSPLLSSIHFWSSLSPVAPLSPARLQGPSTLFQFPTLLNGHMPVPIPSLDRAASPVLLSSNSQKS
# Method in brief: as §1
# FEV = biological target: T7, FEV (Homo sapiens, UniProt Q99581 1-238); conditions: protein: recombinant; tags: N-terminal GST; dsDNA, one strand shown
# T7 sequence: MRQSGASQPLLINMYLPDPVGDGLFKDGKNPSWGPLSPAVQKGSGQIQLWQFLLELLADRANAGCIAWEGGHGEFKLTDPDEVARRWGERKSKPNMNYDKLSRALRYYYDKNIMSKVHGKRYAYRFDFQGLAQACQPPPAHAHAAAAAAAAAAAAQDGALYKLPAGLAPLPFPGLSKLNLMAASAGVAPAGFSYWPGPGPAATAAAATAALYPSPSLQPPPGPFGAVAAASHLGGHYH
# Method in brief: as §1
# ETV5 = ETV5 (Homo sapiens, UniProt P41161 1-510); conditions: protein: recombinant; tags: N-terminal GST; dsDNA, one strand shown
# Sequence of ETV5 (P41161 whole entry): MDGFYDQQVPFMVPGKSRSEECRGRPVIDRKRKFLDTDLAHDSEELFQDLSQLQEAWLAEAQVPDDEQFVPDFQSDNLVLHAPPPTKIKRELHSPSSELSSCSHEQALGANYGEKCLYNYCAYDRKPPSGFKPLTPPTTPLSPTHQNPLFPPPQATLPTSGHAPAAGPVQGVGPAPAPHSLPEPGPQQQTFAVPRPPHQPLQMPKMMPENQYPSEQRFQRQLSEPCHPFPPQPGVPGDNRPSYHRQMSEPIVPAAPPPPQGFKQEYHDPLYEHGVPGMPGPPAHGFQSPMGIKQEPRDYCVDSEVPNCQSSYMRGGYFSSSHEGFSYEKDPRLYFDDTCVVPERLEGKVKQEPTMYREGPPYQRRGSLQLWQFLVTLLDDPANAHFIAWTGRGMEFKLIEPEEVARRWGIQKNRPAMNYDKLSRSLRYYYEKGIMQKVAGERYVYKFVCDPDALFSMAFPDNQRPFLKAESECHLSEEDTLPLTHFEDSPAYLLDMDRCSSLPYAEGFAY
# Method in brief: as §1
# HSF1 = HSF1 (Homo sapiens, UniProt Q00613 1-529); conditions: protein: recombinant; tags: N-terminal GST; chain copies: 3; dsDNA, one strand shown
# Sequence of HSF1 (Q00613 whole entry): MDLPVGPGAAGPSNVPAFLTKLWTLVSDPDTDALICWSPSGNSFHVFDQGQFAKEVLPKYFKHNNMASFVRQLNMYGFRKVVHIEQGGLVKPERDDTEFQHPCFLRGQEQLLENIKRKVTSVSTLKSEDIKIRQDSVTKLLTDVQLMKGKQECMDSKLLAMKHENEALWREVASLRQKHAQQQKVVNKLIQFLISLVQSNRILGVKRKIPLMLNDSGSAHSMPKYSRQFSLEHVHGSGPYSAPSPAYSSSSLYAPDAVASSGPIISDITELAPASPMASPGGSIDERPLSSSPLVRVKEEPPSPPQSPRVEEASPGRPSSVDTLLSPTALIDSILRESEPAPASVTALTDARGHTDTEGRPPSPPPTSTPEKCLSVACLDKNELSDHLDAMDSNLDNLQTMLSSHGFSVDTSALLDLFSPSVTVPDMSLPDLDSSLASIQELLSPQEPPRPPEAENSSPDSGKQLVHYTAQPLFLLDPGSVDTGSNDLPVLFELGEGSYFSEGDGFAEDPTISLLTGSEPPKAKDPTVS
# Method in brief: as §1
# SPIC = biological target: T8, SPIC (Homo sapiens, UniProt Q8N5J4 1-248); conditions: protein: recombinant; tags: N-terminal GST; dsDNA, one strand shown
# T8 sequence: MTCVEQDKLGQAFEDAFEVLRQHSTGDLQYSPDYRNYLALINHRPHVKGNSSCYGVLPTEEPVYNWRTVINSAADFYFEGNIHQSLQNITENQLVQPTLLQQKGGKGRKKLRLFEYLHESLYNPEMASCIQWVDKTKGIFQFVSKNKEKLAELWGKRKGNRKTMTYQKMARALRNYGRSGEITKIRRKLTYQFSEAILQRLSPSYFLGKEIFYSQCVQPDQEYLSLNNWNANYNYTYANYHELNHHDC
# Method in brief: as §1
# ELF4 = ELF4 (Homo sapiens, UniProt Q99607 1-663); conditions: protein: recombinant; tags: N-terminal GST; dsDNA, one strand shown
# Sequence of ELF4 (Q99607 whole entry): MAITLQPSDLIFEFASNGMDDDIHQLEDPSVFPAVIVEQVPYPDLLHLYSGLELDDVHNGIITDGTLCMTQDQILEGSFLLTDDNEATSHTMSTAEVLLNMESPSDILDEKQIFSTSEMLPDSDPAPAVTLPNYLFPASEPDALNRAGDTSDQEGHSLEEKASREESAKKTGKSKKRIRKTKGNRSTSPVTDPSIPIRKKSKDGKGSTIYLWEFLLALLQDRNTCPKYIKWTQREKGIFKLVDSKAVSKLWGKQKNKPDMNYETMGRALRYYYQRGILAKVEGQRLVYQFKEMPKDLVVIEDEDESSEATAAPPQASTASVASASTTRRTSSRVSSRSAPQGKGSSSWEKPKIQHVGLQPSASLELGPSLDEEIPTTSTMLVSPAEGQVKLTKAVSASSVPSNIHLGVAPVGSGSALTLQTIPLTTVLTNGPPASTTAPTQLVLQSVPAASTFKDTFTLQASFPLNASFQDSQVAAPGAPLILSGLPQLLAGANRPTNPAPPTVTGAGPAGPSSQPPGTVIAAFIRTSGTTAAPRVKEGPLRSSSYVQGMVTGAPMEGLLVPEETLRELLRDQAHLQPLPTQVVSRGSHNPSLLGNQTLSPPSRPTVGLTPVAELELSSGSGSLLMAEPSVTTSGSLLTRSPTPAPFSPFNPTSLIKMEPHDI
# Method in brief: as §1
# ELK4 = biological target: T9, ELK4 (Homo sapiens, UniProt P28324-2 1-405); conditions: protein: recombinant; tags: N-terminal GST; dsDNA, one strand shown
# T9 sequence: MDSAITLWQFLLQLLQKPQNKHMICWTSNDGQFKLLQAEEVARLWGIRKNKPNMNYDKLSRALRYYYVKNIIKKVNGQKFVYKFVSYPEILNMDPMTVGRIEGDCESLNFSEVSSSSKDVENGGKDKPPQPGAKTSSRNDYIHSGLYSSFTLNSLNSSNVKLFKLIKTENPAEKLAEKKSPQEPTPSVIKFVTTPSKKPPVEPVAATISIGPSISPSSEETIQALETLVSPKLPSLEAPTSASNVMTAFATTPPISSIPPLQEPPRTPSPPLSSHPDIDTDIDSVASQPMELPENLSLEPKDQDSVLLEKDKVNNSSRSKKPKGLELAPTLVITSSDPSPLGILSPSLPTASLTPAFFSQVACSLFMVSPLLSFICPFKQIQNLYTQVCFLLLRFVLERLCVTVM
# Method in brief: as §1
# ETV2 = biological target: T10, ETV2 (Homo sapiens, UniProt O00321 1-342); conditions: protein: recombinant; tags: N-terminal GST; dsDNA, one strand shown
# T10 sequence: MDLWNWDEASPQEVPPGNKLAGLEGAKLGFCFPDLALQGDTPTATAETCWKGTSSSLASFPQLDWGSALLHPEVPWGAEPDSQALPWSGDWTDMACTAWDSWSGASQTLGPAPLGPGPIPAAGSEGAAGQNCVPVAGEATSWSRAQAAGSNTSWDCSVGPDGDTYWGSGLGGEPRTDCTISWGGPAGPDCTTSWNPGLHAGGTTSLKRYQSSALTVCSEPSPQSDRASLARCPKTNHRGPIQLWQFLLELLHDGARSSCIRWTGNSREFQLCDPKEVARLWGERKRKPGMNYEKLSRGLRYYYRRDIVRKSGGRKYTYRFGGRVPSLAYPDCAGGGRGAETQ
# Method in brief: as §1
# ELF3 = biological target: T11, ELF3 (Homo sapiens, UniProt P78545 1-371); conditions: protein: recombinant; tags: N-terminal GST; dsDNA, one strand shown
# T11 sequence: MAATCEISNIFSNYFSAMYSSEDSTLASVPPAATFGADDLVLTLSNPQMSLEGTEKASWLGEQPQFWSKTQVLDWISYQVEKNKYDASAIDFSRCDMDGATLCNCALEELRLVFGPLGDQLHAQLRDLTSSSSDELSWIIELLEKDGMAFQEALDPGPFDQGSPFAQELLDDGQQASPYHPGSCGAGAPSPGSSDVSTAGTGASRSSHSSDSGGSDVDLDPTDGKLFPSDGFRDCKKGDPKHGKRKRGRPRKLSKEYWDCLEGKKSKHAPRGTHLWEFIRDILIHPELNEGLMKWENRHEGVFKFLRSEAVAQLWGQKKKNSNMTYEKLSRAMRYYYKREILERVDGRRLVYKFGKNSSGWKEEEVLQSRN
# Method in brief: as §1
# CRX = CRX (Homo sapiens, UniProt O43186 1-299); conditions: protein: recombinant; tags: N-terminal GST; dsDNA, one strand shown
# Sequence of CRX (O43186 whole entry): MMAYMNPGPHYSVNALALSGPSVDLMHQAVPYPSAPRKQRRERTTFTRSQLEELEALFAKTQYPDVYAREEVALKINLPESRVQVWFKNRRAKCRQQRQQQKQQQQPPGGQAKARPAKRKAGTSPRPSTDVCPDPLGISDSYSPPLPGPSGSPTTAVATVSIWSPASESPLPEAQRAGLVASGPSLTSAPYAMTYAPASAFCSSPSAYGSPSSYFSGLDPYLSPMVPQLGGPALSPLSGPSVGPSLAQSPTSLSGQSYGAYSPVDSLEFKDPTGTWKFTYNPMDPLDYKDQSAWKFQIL
# Method in brief: as §1
# ETV1 = ETV1 (Homo sapiens, UniProt P50549 1-477); conditions: protein: recombinant; tags: N-terminal GST; dsDNA, one strand shown
# Sequence of ETV1 (P50549 whole entry): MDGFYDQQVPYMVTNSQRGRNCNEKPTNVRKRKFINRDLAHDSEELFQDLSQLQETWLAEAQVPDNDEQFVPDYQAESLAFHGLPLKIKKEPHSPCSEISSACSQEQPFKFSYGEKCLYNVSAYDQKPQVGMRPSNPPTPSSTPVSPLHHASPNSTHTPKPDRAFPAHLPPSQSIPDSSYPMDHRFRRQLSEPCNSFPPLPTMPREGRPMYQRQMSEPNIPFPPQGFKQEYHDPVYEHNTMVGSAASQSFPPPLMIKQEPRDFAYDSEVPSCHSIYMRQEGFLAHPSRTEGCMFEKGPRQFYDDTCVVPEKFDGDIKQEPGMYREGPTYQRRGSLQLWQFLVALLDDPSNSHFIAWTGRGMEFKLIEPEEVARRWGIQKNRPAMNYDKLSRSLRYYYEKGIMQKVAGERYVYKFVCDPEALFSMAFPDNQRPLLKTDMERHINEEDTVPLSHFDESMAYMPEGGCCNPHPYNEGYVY
# Method in brief: as §1
sequence,measurement,setting,value
ATTGCC,binding signal,FLI1,"1.28 fold enrichment (6-mer frequency, TF over GST control)"
same,binding signal,ELK1,"1.27 fold enrichment (6-mer frequency, TF over GST control)"
same,binding signal,GABPA,"1.28 fold enrichment (6-mer frequency, TF over GST control)"
same,binding signal,ERG,"1.14 fold enrichment (6-mer frequency, TF over GST control)"
same,binding signal,ELF1,"1.21 fold enrichment (6-mer frequency, TF over GST control)"
same,binding signal,EHF,"1.24 fold enrichment (6-mer frequency, TF over GST control)"
same,binding signal,SPI1,"1.15 fold enrichment (6-mer frequency, TF over GST control)"
same,binding signal,SPIB,"1.26 fold enrichment (6-mer frequency, TF over GST control)"
same,binding signal,ELK3,"1.15 fold enrichment (6-mer frequency, TF over GST control)"
same,binding signal,FEV,"1.25 fold enrichment (6-mer frequency, TF over GST control)"
same,binding signal,ETV5,"1.28 fold enrichment (6-mer frequency, TF over GST control)"
same,binding signal,HSF1,"1.09 fold enrichment (6-mer frequency, TF over GST control)"
same,binding signal,SPIC,"1.29 fold enrichment (6-mer frequency, TF over GST control)"
same,binding signal,ELF4,"1.3 fold enrichment (6-mer frequency, TF over GST control)"
same,binding signal,ELK4,"1.14 fold enrichment (6-mer frequency, TF over GST control)"
same,binding signal,ETV2,"1.12 fold enrichment (6-mer frequency, TF over GST control)"
same,binding signal,ELF3,"1.24 fold enrichment (6-mer frequency, TF over GST control)"
same,binding signal,CRX,"1.09 fold enrichment (6-mer frequency, TF over GST control)"
same,binding signal,ETV1,"1.2 fold enrichment (6-mer frequency, TF over GST control)"
